± gives the standard deviation of the averaged measurements.
system: Listeria monocytogenes 10403S; experiment: growth inhibition relative to ceftriaxone-alone control; higher = stronger potentiation of ceftriaxone growth inhibition; conditions: 10 µM; ceftriaxone 1 ug/ml; 12 h
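Note: End-point A600 read in BHI broth at 37 °C with 2% DMSO, inhibition computed as (1 − OD with compound plus ceftriaxone ÷ OD with ceftriaxone only) × 100.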

Structure (SMILES) | growth inhibition
NS(=O)(=O)c1ccc(Nc2cc(-c3ccc(O)c(F)c3)n[nH]2)cc1 | 10.1 ± 4.6%
CS(=O)(=O)CCNCc1coc(-c2ccc3ncnc(Nc4ccc(OCc5ccccc5)cc4)c3c2)c1 | 4.98 ± 4.3%
CN(c1ccc(NC(=O)NCCN2CCOCC2)cc1)c1ccnc(Nc2ccc(CS(C)(=O)=O)cc2)n1 | -5.31 ± 3%
Cc1cc(O)cc(C)c1/C=C/c1cncc(-c2nn[nH]n2)c1 | -2.34 ± 0.16%
CS(=O)(=O)Nc1ccc(-c2cc(-c3ccccc3)cc(C(N)=O)c2N)cc1 | 29.1 ± 20%
Cc1ccc(C(=O)NC2CCCCC2)cc1-c1ccc(C(=O)NCC2CC2)cc1 | -1.78 ± 6.1%
Cc1[nH]c(/C=C2\C(=O)Nc3ccccc32)c(C)c1CCC(=O)O | 98.7 ± 2.4%
CN1CCN(C(=O)c2ccc(NC(=O)Nc3ccc(N(C)c4ccnc(Nc5ccc(CS(C)(=O)=O)cc5)n4)cc3)cc2)CC1 | -5.87 ± 3.3%
COc1ccc2[nH]c3c4[nH]c5ccc(OC)cc5c4c4c(c3c2c1)C(=O)NC4=O | -8.86 ± 4.5%
NS(=O)(=O)c1ccc(N/N=C2\C(=O)Nc3ccc4ncccc4c32)cc1 | -6.48 ± 3.8%
Cc1nnc(-c2ccc(C)c(-c3ccc(C(=O)NCc4ccc(Cl)cc4)cc3)c2)o1 | -4.74 ± 3.3%
Nc1nccc(C#Cc2cncnc2Nc2ccc(OCc3cccc(F)c3)c(Cl)c2)n1 | 8.9975 ± 0.0066%
COc1ccc(-c2cc(-c3c[nH]nc3-c3ccccn3)ccn2)cc1 | 3.1 ± 4.7%
CCn1c(-c2nonc2N)nc2c(C#CC(C)(C)O)ncc(OC[C@H]3CCCNC3)c21 | 98.398 ± 0.078%
Cc1cc(O)cc(C)c1/C=C/c1cncc(C(=O)OC(C)(C)C)c1 | -0.285 ± 0.11%

Source: the supplement of paper PMC5641865, “A screen for kinase inhibitors identifies antimicrobial imidazopyridine aminofurazans as specific inhibitors of the Listeria monocytogenes PASTA kinase PrkA” (The Journal of Biological Chemistry, 2017)
